The text below walks through data of PubChem BioAssay (NCATS).

The target of assay [1] is Glutathione peroxidase 1 (Homo sapiens) (UniProt P07203). The experiment in a line: Primary qHTS Assay for Inhibitors of Recombinant Selenoprotein Glutathione Peroxidase 1 (GPX1) (AID 1845191). Further: nearly all actives have a fitted effect of over 65% in size. On activity, negative = inhibition: on the % scale 0 is the no-effect control and ±100 the full control effect. Put shortly:
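Recombinant GPX1 (10 nM final) was preincubated with compound for 30 min at room temperature, then reacted with 1 mM GSH, 0.5 mM CHP, 0.5 mM NADPH and 100 nM glutathione reductase; NADPH fluorescence (340/450 nm) was read at 0 and 15 min.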
A general note: Quantitative high-throughput screening tests each substance at several concentrations.

Assay [2] deals with Phospholipid hydroperoxide glutathione peroxidase GPX4 (Homo sapiens) (UniProt P36969). The assay is described as follows: Primary qHTS Assay for Inhibitors of Recombinant Selenoprotein Glutathione Peroxidase 4 (GPX4) (AID 1845192). Further: nearly all actives have a fitted effect of over 65% in size. On activity change, negative = inhibition: series mostly up to about 50 µM; on the % scale 0 is the no-effect control and ±100 the full control effect. Summed up: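 GR-coupled readout: 100 nM GR, 1 mM GSH, 0.5 mM NADPH; NADPH fluorescence (ex 340/em 450 nm) read at t=0 and after 15 min RT. GPX4 200 nM, preincubated 30 min with compound; substrate 0.5 mM CHP.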
Chain of Phospholipid hydroperoxide glutathione peroxidase GPX4 (Homo sapiens) (P36969 whole entry, looked up): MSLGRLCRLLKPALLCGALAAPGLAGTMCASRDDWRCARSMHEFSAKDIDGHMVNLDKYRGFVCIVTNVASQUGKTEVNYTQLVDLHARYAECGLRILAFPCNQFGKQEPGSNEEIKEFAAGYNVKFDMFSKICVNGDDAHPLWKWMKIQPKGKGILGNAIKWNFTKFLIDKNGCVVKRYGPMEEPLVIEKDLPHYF

The target of assay [3] is Luciferin 4-monooxygenase (Photinus pyralis) (UniProt P08659). The assay is described as follows: Primary firefly luciferase (FLuc) qHTS assay for identification of artifact compounds. (AID 1845220). Further: nearly all actives have a fitted effect of over 60% in size.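 On activity change, negative = inhibition: series mostly up to about 54 µM; plate controls were DMSO vehicle for no effect and no enzyme for full effect.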 Put shortly: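 qHTS, 15 min compound preincubation with substrate (10 uM luciferin, 10 uM ATP) at RT, then 10 nM FLuc; 5 min; luminescence; % inhibition vs no-enzyme/DMSO controls, 4-parameter Hill fit.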

Assay [4] is described as follows: Primary fluorescence-based thiol-reactive (MSTI) qHTS assay for identification of artifact compounds. (AID 1845221). Further: nearly all actives have a fitted effect of over 65% in size. Further: potency means the concentration at half of the fitted maximal effect.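 On activity change, negative = thiol reactive: series mostly up to about 54 µM; thiol-reactive compounds lower the probe fluorescence signal.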 Summed up: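 Reactivity toward the thiol probe MSTI (4 uM) is scored by fluorescence at Ex/Em 525/598 nm after 1 h at room temperature. Acetyl-MSTI and MSTI define the activity scale.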
Assay [5] deals with Nanoluciferase (engineered Oplophorus gracilirostris luciferase). The assay is described as follows: Primary Nanoluciferase (NLuc) qHTS assay for identification of artifact compounds. (AID 1845222).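 Further: series mostly up to about 54 µM; 0% = DMSO and -100% = no enzyme.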 Put shortly: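 Luminescence read-out of secreted NLuc in S16 cell conditioned medium (1:55); compounds tested with 15 min RT preincubation, then Nano-Glo substrate 1:100, 5 min. % inhibition vs no-enzyme and DMSO controls, 4-parameter Hill fit.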

Assay [6] can be described thus: Primary redox qHTS assay for identification of artifact compounds. (AID 1845223).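 Further: 0% = DMSO and 100% = reference compound.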 Summed up:
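Amplex Red (25 uM) and HRP (250 mU/mL) in HBSS, with compounds for 15 min, then 250 uM DTT for 30 min, room temperature, dark. Fluorescence 525/598 nm read; normalized to DMSO and 10 uM DA3003; Hill fit.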

Unmarked numbers belong to inactive results. Results filed as inconclusive are left out. Active and inactive are the calls of the source. The call rests on the fitted dose curve; in most records, active means well fitted curve in the direction sought with a large enough effect; inconclusive means small, poorly fitted or top-dose-only effect, or another doubt; inactive means no such curve, though single readings can be large; an effect the other way counts as inactive or inconclusive.

Chain of Glutathione peroxidase 1 (Homo sapiens) (P07203 whole entry, looked up): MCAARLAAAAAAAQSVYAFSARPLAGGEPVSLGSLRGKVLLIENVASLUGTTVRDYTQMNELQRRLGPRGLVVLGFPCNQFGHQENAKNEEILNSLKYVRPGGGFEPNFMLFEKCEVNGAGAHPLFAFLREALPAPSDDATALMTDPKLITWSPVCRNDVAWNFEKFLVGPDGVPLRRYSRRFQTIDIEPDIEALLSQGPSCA

`CC(=O)OC1CC2C(C)(C)C(=O)C=CC2(C)C2CC(=O)C3=C(CCC3C3=CC(O)OC3=O)C12C` (stereo unspecified): the Potency entry in assay [1], in assay [2], in assay [3], in assay [4], in assay [5] and in assay [6] was “inactive” each time.
On to `C[C@@H]1C(=O)O[C@H](C)[C@H]1C[C@@H](O)[C@](C)(O)[C@H]1CC[C@@]2(O)C3=CC(=O)[C@@H]4C[C@@H](O)[C@@H](O)C[C@]4(C)C3CC[C@]12C` (stereo partly specified), for which the Potency entry in assay [1], in assay [2], in assay [3], in assay [4], in assay [5] and in assay [6] was “inactive” each time.
With `C/C=C(/C)C(=O)OC1C(OC(C)=O)C23C(O)OC4(CCC5C6(C)CCC(OC7OC(C(=O)O)C(O)C(OC8OC(CO)C(O)C(O)C8OC8OC(C)C(O)C(O)C8OC8OCC(O)C(O)C8O)C7OC7OC(CO)C(O)C(O)C7O)C(C)(C)C6CCC5(C)C4(C)CC2OC(C)=O)C3CC1(C)C` (stereo unspecified), the Potency result in assay [1] and in assay [2] was “inactive” in each case. Besides, the outcome in assay [3] was “inactive [at 11.6 µM]”. In addition, the activity change, negative = thiol reactive in assay [4] is 196% [at 11.5 µM]. In addition, the activity, negative = inhibition in assay [5] was 0.798% [at 11.6 µM]. In assay [6], the redox activity (% of DA3003) is 6.91% [at 11.5 µM].
With `COc1cc(/C=C/C(=O)O)ccc1O[C@@H]1O[C@H](CO)[C@@H](O)[C@H](O)[C@H]1O[C@@H]1OC[C@](O)(CO)[C@H]1O`, the Potency entry in assay [1], in assay [2], in assay [3], in assay [4], in assay [5] and in assay [6] was “inactive” each time.
Consider `CC(=O)OC/C(=C/C(=O)O)CC[C@@H]1C(C)=CC(=O)[C@@H]2C(C)(C)CCC[C@@]12C`, for which the Potency entry in assay [1], in assay [2], in assay [3], in assay [4], in assay [5] and in assay [6] was “inactive” each time.
`CC(C)C1(O)NC(=O)C(CC2(O)c3ccccc3N3C(=O)C(C)(C)NC32)n2c1nc1ccccc1c2=O` (stereo unspecified): the Potency entry in assay [1], in assay [2], in assay [3], in assay [4], in assay [5] and in assay [6] was “inactive” in each case.
Take `CC1(C)COC(=O)[C@@H]1O[C@@H]1O[C@H](CO)[C@@H](O)[C@H](O)[C@H]1O`: the Potency entry in assay [1], in assay [2], in assay [3], in assay [4], in assay [5] and in assay [6] was “inactive” throughout.
`CC(C)(O)c1ccc2c(c1)C(=O)C[C@H]1[C@](C)(C(=O)O)CCC[C@]21C`: the Potency entry in assay [1], in assay [2], in assay [3], in assay [4], in assay [5] and in assay [6] was “inactive” each time.
For the compound `CC(=O)OC(C)C(C)(O)C(=O)O[C@@H]1CC[C@]2(C)CC(=O)C(=C(C)C)C[C@H]2[C@]1(C)OC(C)=O` (stereo partly specified), the Potency entry in assay [1], in assay [2], in assay [3], in assay [4], in assay [5] and in assay [6] was “inactive” each time.
As for `COc1ccc(-n2c(=O)[nH]c3cc(C(=O)NCc4ccc(Cl)cc4)sc3c2=O)nc1OC`, the Potency result in assay [1], in assay [2], in assay [3], in assay [4], in assay [5] and in assay [6] was “inactive” each time.
For the compound `CC(=O)/C=C/[C@H]1[C@](C)(O)[C@@H](O)[C@H](O)C2C(C)(C)CCC[C@@]21C` (stereo partly specified), the Potency result in assay [1], in assay [2], in assay [3], in assay [4], in assay [5] and in assay [6] was “inactive” throughout.
As to `Cc1cc(Cn2cnc3c2CC(C(=O)O)N(C(=O)C(c2ccccc2)c2ccccc2)C3)ccc1N(C)C` (stereo unspecified), the Potency result in assay [1], in assay [2], in assay [3], in assay [4], in assay [5] and in assay [6] was “inactive” in each case.
As to `CC(CC12CCCN1C(=O)C1CCCN1C2=O)OC(N)=O` (stereo unspecified), the Potency entry in assay [1], in assay [2], in assay [3], in assay [4], in assay [5] and in assay [6] was “inactive” throughout.
Turning to `CC[C@@H]1C(=O)O[C@]23C=C[C@@H]4C(C(=O)OC)=CO[C@H](O[C@@H]12)[C@@H]43`, the Potency result in assay [1], in assay [2], in assay [3], in assay [5] and in assay [6] was “inactive” each time. Further, in assay [4], the Potency was 10.6 µM (active).
`CC1CC(O)/C=C/C(O)/C=C\C(=O)O1` (stereo unspecified): the Potency entry in assay [1], in assay [2], in assay [3], in assay [4], in assay [5] and in assay [6] was “inactive” throughout.
With `COc1cc(/C=C/C(=O)OC[C@H]2O[C@@H](OC3CC(C)=C(C(=O)O)C(C)(C)C3)[C@H](O)[C@@H](O)[C@@H]2O)cc(OC)c1O` (stereo partly specified), the Potency entry in assay [1], in assay [2], in assay [3], in assay [5] and in assay [6] was “inactive” in each case. In assay [4], the Potency is 3.27 µM (active).
As for `COC(=O)Cn1nc(-c2cccc(OC)c2)c2ccccc21`, the Potency entry in assay [1], in assay [2], in assay [3], in assay [4], in assay [5] and in assay [6] was “inactive” in each case.
Take `CC(=O)OCC1OC(O[C@H]2CC[C@]34C[C@]35CC(O)[C@]3(C)[C@@H]([C@H](C)CC/C=C(\C)C(=O)O)C(O)C[C@@]3(C)C5CC[C@H]4C2(C)C)C(O)C(O)C1OC1OCC(O)C(O)C1O` (stereo partly specified): the Potency result in assay [1] and in assay [2] was “inactive” each time. Further, the outcome in assay [3] was “inactive [at 11.6 µM]”. Further, the activity change, negative = thiol reactive in assay [4] is 154% [at 11.5 µM]. In addition, the activity, negative = inhibition in assay [5] was -3.42% [at 11.6 µM]. The redox activity (% of DA3003) in assay [6] was -5.4% [at 11.5 µM].
Take `C=CC(C)(O)C1CC2C3(C)CCCC(C)(C)C3C(O)C(O)C2(C)O1` (stereo unspecified): the Potency result in assay [1], in assay [2], in assay [3], in assay [4], in assay [5] and in assay [6] was “inactive” in each case.
For the compound `C[C@H]1CC[C@@]2(OC1)O[C@H]1CC3C4CC[C@H]5C[C@@H](O[C@@H]6O[C@H](CO)[C@H](O[C@@H]7O[C@H](CO)[C@@H](O)[C@H](O[C@@H]8OC[C@@H](O)[C@H](O)[C@H]8O)[C@H]7O[C@@H]7O[C@H](CO)[C@@H](O)[C@H](O)[C@H]7O)[C@H](O)[C@H]6O)[C@H](O)C[C@]5(C)C4=CC(=O)[C@]3(C)[C@H]1[C@@H]2C` (stereo partly specified), the Potency result in assay [1] and in assay [2] was “inactive” throughout. The activity change, negative = inhibition in assay [3] is 4.7% [at 11.6 µM]. In assay [4], the activity change, negative = thiol reactive was 203% [at 11.5 µM]. Also, the activity, negative = inhibition in assay [5] is 0% [at 11.6 µM]. Also, the redox activity (% of DA3003) in assay [6] was 3.4% [at 11.5 µM].
Take `C/C=C(/C)C(=O)OC1CC(C)(C)CC2C3=CCC4C5(C)CCC(OC6OC(C)C(OC7OC(C(=O)O)C(O)C(OC8OC(CO)C(O)C(O)C8OC8OC(CO)C(O)C(O)C8O)C7O)C(O)C6O)C(C)(C)C5CCC4(C)C3(C)C(OC(=O)/C=C/C=C/C=C/CCC)C(OC(C)=O)C12CO` (stereo unspecified): the Potency entry in assay [1] and in assay [2] was “inactive” each time. Moreover, the activity change, negative = inhibition in assay [3] is 1.89% [at 11.6 µM]. Besides, in assay [4], the activity change, negative = thiol reactive is 260% [at 11.5 µM]. In addition, the activity, negative = inhibition in assay [5] is -1.65% [at 11.6 µM]. For the same compound, the redox activity (% of DA3003) in assay [6] is 13.7% [at 11.5 µM].
